From PubChem
Rows were chosen to be rich in hits. Some 1.3% of all compounds tested hit in one or more screens of this group.
Rv3671c inh: inhibits the M. tuberculosis serine protease Rv3671c; P9WHR9; inhibition, % at 5.96 µM; 0.048% of 320,000 active; in the data active means inhibition above about 38%;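 further: extracellular domain of Rv3671c used as enzyme; 0% = enzyme with DMSO and 100% = no enzyme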
RecA splice inh: inhibitors of M. tuberculosis RecA intein splicing; P9WHJ3; cell-free RecA intein splicing, fluorescence; inhibition, % (concentration not given with the values); 0.75% of 290,000 active; in the data active means inhibition above about 30%;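 further: 0% = vehicle wells and 100% = reference inhibitor control wells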
FadD28 FP inh: inhibitors of Mycobacterium tuberculosis FadD28 bisubstrate binding. FadD28 bisubstrate probe binding, fluorescence polarization. inhibition, % at 12.5 µM. 0.22% of 360,000 active; in the data active means inhibition above about 8.5%, passing the limit was not always enough
BJeLR viability: BJeLR cell viability loss | BJeLR (HRASV12) viability, CellTiter-Glo ATP luminescence, 48 h | inhibition, % (test concentration not listed) | 0.17% of 300,000 active | AID 1554; in the data active means inhibition above about 50%
UGM FP inh: inhibitors of M. tuberculosis UDP-galactopyranose mutase; P9WIQ1; purified UGM, fluorescence polarization probe displacement; inhibition, % at 10 µM; 0.06% of 320,000 active; AID 504406; in the data active means inhibition above about 10%, passing the limit was not always enough
PrP 5UTR inh: suppresses PrP 5' UTR mRNA reporter expression. 0.35% of 340,000 active. AID 488862. cell-based PrP 5' UTR mRNA reporter, plate reader. inhibition, % (test concentration not listed); in the data active means inhibition above about 52%; further: 0 = median of the neutral control wells
GFP chromo cs: counter-screen: blocks GFP chromophore formation | shares compounds with RecA splice inh | cell-free GFP chromophore formation, fluorescence | EC50, µM | 83% of 2,100 active | AID 434968; call rule not given here
* marks the source's active call; other numbers are inactive results; u = inconclusive; x = no result given.

SMILES	Rv3671c inh	RecA splice inh	FadD28 FP inh	BJeLR viability	UGM FP inh	PrP 5UTR inh	GFP chromo cs
CCOc1ccc(NS(=O)(=O)c2cccs2)cc1S(=O)(=O)N1CCCC1	x	x	1	x	x	x	x
CC(C)c1[nH]nc2c1C(c1ccc(OC(=O)c3ccco3)cc1)C(C#N)=C(N)O2 (configuration not stated)	-6	46*	-1	1	-3	-9	20*
CC1=C(C(=O)OCc2ccccc2)C(c2cccc3ccccc23)NC(=O)N1CCCC(=O)O (configuration not stated)	-7	x	0	x	-2	-10	x
CCn1c(Cl)c(C=O)s/c1=N\S(=O)(=O)c1ccccc1	-2	89*	-4	16	1	-17	15*
O=C(Nc1c2c(nn1-c1ccc([N+](=O)[O-])cc1)CS(=O)(=O)C2)c1ccccc1F	2	-1	-4	-9	-1	-7	x
Cc1cc(C)c2c(N)c(C(=O)Nc3cccc(C)c3C)sc2n1	12	-9	-4	0	4	-46	x
CCOC(=O)/C=C1/N(C)c2ccccc2C1(C)C	8	1	0	8	0	-14	x
O=C(COC(=O)c1cc(S(=O)(=O)N2CCOCC2)ccc1Cl)c1ccc[nH]1	x	x	-4	x	x	x	x
Cc1cc(-c2[nH]nc3c2C(c2ccsc2)C(C#N)=C(N)O3)c(C)s1 (configuration not stated)	3	86*	1	-8	-7	-5	6.6*
CCNC(=O)C1(C)CCCN(Cc2cccc3c(OC)cc(C(=O)OCC)cc23)C1 (configuration not stated)	x	x	-4	x	x	x	x
COc1ccc(CN2C(=O)NC(=O)/C(=C\c3ccco3)C2=O)cc1	-17	0	u	0	1	-10	x
CCN(CC)C(=O)c1cccc(-c2csc(C(NC(C)=O)c3cccc(OC)c3)n2)c1 (configuration not stated)	x	x	-3	x	x	x	x
Cc1ccc(CSc2nc3ccccc3cc2C=O)cc1	-14	-1	-10	44	0	-12	x
O=C(Nc1cccc2ccccc12)c1csc([C@@H]2O[C@H](CO)[C@H](O)[C@H](O)[C@H]2O)n1	x	x	0	x	x	x	x
COc1cc(N=Nc2cccc(S(N)(=O)=O)c2)c2ccccc2c1N	-6	45*	9.7*	6	-2	-32	33*
CC(=O)Nc1cccc(-c2ccnc3c2CC(C(=O)NCc2cccs2)O3)c1 (configuration not stated)	x	x	-1	x	x	x	x
CC(=O)Nc1ccccc1NC(=O)C/C(C)=N/NC(=O)C(=O)N1CCCCC1	-5	85*	1	-8	-1	-12	10*
CNC(=O)OCc1ncn(-c2ccccc2)c1COC(=O)NC	x	x	-1	x	x	x	x
O=c1[nH]c(Nc2ccccc2)cc2cc(Br)ccc12	-153	90*	-1	11	-2	-24	6*
CCCc1[nH]nc2c1C(C1CCCCC1)C(C#N)=C(N)O2 (configuration not stated)	2	-5	-13	2	0	-12	x
Cc1noc2ncnc(Sc3ccccc3Cl)c12	1	45*	-1	4	2	-5	38*
Cc1ccccc1CS(=O)(=O)c1snnc1C	-6	44*	0	-10	-2	-26	>38
Cc1ccc(OCC(=O)Oc2cccc(C)c2)cc1	5	7	-2	2	2	x	x
CC(=O)OCCNc1cc(Sc2nc3ccccc3[nH]2)c2nonc2c1[N+](=O)[O-]	-1	14	-1	-3	1	12	x
Cc1ccc(SCc2cc(=O)n3[nH]c(C)nc3n2)cc1	-2	3	-2	-1	2	-22	x
SMILES	Rv3671c inh	RecA splice inh	FadD28 FP inh	BJeLR viability	UGM FP inh	PrP 5UTR inh	GFP chromo cs
O=C(O)C1Nc2c(Cl)cc(Cl)c(Cl)c2C2C=CCC12 (configuration not stated)	1	7	7	-12	-1	-11	x
Brc1ccc2nc(C3CCCCC3)c(Cc3ccsc3)n2c1	x	x	-5	x	x	x	x
COC1(NC(=O)c2ccccc2)C(C)=CC(=O)C=C1C	13	-2	-3	0	-3	-19	x
CC(=NO)c1ccc2c(c1)C(=NO)c1ccccc1-2	x	x	-8	x	x	-14	x
O=C1/C(=N\S(=O)(=O)c2cccs2)C([n+]2ccccc2)=C([O-])c2ccccc21	-65	41*	u	9	9	-10	17*
Cc1cccc(NC(=S)N/N=C2/CCCCc3ccccc32)c1	-2	30*	-3	-5	-1	-95	>38
O=C(OCn1ncc(Cl)c(Cl)c1=O)c1ccc(F)cc1	-12	75*	x	-33	1	x	8.1*
O=C(CCS(=O)NCc1ccccc1)NCc1ccccc1 (configuration not stated)	13	59*	x	-21	1	x	>38
COC(CNC(=O)c1ccc2c3c(onc13)-c1ccccc1C2=O)OC	-44	53*	0	-2	27*	-82	20*
COc1ccccc1/C=C/C1(C(=O)NC2CCCC2)CC(=O)N1c1ccc(F)cc1 (configuration not stated)	-13	57*	-1	1	2	-28	22*
CN1CC(O)(C(O)C(O)C(O)CO)SC1=S (configuration not stated)	x	x	0	x	x	x	x
CS(=O)(=O)n1nc(-c2ccc(Cl)cc2)nc1N	5	6	-3	5	-2	-25	x
N=c1c2c(-c3ccccc3)c(-c3ccccc3)n(Cc3ccco3)c2ncn1Cc1ccccc1	0	59*	-1	3	0	-30	5.2*
Cc1[nH]nc2c1C(c1ccoc1)C(C#N)=C(N)O2 (configuration not stated)	1	84*	-3	1	2	2	18*
CCCc1[nH]nc2c1C(c1cccc(OC)c1)C(C#N)=C(N)O2 (configuration not stated)	-13	42*	-4	8	-3	-4	38*
COc1ccc(CN(CCC(c2ccccc2)c2ccc(OC(C)C)cc2)C(=O)CCl)cc1OC (configuration not stated)	-1	83*	-4	68*	2	5	0.4*
CCN(C(=O)c1ccc2c(Cl)c3c(nc2c1)CCC3)c1ccc(C)c(C)c1	-16	30*	-6	-3	-3	-8	9.1*
CCc1ccc(NC(=O)CSc2ccc(-c3sc(C)nc3C)nn2)cc1	-5	82*	-5	-4	3	-34	>38
O=[N+]([O-])c1c(NCCCO)cc(SCc2ccco2)c2nonc12	-2	65*	0	-7	2	-24	27*
COc1cc2c(C#N)c(N3CCCC3)nc(N)c2c(N)n1	0	2	0	0	3	-13	x
COc1ccc(NC2=C(NCCO)C(=O)c3ccccc3C2=O)cc1	-107	56*	-1	17	1	-75	31*
CCCc1ccc(/C=C2\C(=O)c3ccccc3C(O)=C2C(=O)OCC)cc1	-28	36*	x	26	-2	x	10*
